Results reported in PubChem BioAssay (Tox21).
The source made the active and inactive calls. Entries that show only a call come without a potency. Calls follow the shape of the full dose curve.

Biological target: Gonadotropin-releasing hormone receptor (Homo sapiens) (UniProt P30968)
Test: Human gonadotropin-releasing hormone receptor (GnRHR) small molecule agonists, calcium flux assay in GnRHR-HEK293 cells (AID 1920063); also: nearly all actives have a fitted effect of over 35% in size
Conditions: calcium flux fluorescence, agonist mode; series mostly up to 57.6 µM
Excerpt: National Center for Advancing Translational Sciences [NCATS]
Division of Preclinical Innovation [DPI]
U.S. Environmental Protection Agency [EPA]
National Institutes of Environmental Health Sciences [NIEHS]
National Toxicology Program [NTP]
U.S. Food and Drug Administration [FDA]
Gonadotropin-releasing hormone receptor (GnRHR) is a G-protein-coupled receptor (GPCR) and acts (through phospholipase C) to increase intracellular inositol trisphosphate and then release intracellular calcium stores. Cell-based GnRHR-Hek293 calcium influx assay is using HEK293 cells that have been genetically engineered to express the human GnRHR, which activity can be measured by calcium signaling. A compound/drug can activate (agonist) GnRHR that can be monitored by levels of intracellular calcium.
GnRHR-HEK293 cells developed by Codex Corp contain human GnRHR reporter gene, which was stably integrated into HEK 293 cells. The compound activation can be detected by fluorescence intensity via calcium flux assay. This cell line has been used to screen the Tox21 10K compound library to identify GnRHR agonists.
GnRHR-Hek293 cells were dispensed at 1500cells/4uL/well in 1536-well black wall/clear bottom plates using a multidrop dispenser. After the assay plates were incubated at a 37 C/5% CO2 incubator for 18 hours, 4 uL of Calcium Dye Solution was added to each well. The plates were incubated at 37 C for 1 hour. For agonist mode, 23 nL of compounds dissolved in DMSO, positive controls or DMSO only was transferred to the assay plate by a pin tool station. The fluorescence intensity in the plates was measured using FDSS 7000EX kinetic plate reader with a filter set of Ex/Em=480/540 for 3 min at 1 sec intervals. Each test compound was measured at 15 concentrations and in triplicates.
Potency is read from the fitted curve at half-maximal effect.

Chain of Gonadotropin-releasing hormone receptor (Homo sapiens) (P30968 whole entry, looked up): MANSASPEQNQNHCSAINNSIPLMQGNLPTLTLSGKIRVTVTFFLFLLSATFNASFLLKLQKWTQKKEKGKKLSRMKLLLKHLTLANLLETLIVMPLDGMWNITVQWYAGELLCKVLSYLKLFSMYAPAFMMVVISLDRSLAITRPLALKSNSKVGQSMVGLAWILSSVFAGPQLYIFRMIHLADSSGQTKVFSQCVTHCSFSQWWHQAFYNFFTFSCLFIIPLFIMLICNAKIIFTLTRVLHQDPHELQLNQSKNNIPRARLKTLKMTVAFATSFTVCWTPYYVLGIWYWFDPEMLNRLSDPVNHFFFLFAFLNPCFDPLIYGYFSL

Structure (SMILES)	Potency
CCCCCCCc1ccc(O)cc1	inactive
COC(=O)c1ccccc1S(=O)(=O)NC(=O)Nc1nc(C)cc(C)n1	inactive
CC(=O)[O-].CC(=O)[O-].[Co+2]	inactive
O=[N+]([O-])c1cc(Cl)c(Cl)cc1Cl	inactive
CCOP(=S)(NC(C)C)Oc1ccccc1C(=O)OC(C)C (stereo not given)	inactive
O=C1CCCCC1Cl (stereo not given)	inactive
CCOP(=S)(OCC)Oc1cc(-c2ccccc2)on1	inactive
CC(C)N1C(=O)N(c2ccccc2)CSC1=NC(C)(C)C	inactive
CN1C(=O)[C@@H](NC(=O)c2cc3ccccc3[nH]2)N=C(c2ccccc2)c2ccccc21	inactive
O=c1ssc(Cl)c1Cl	inactive
Cc1c([N+](=O)[O-])cc2c(c1[N+](=O)[O-])C(C)(C)CC2(C)C	inactive
COP(=S)(OC)Oc1ccc(S(N)(=O)=O)cc1	inactive
C=CCN1CC[C@]23c4c5ccc(O)c4O[C@H]2C(=O)CC[C@@]3(O)[C@H]1C5	inactive
NC(=O)C(Cl)Cl	inactive
C#CC(C)(C)O	inactive
CCC[N+](CCC)(CCC)CCC	inactive
C=C(C)C(=O)OCCCCOC(=O)C(=C)C	inactive
c1cc[c]([Sb]([c]2ccccc2)[c]2ccccc2)cc1	inactive
C=CC(=O)OCCN(C)C	inactive
c1ccc2c(c1)OCC(C1=NCCN1)O2 (stereo not given)	inactive

Structure (SMILES)	Potency
CCOP(=S)(OCC)OC(Cl)C(Cl)(Cl)Cl (stereo not given)	inactive
N#CCc1ccc(Cl)cc1	inactive
C=C(Cl)CSC(=S)N(CC)CC	inactive
N[C@@H]1C[C@H]1c1ccccc1	inactive
CSc1nc(N=[N+]=[N-])nc(NC(C)C)n1	inactive
Cc1cc(SCc2sc(-c3ccc(C(F)(F)F)c(F)c3)nc2C)ccc1OCC(=O)O	inactive
ClC(Cl)(Cl)Cl	inactive
O=CC=O	inactive
O=C(NC(=O)c1c(F)cccc1F)Nc1ccc(OC(F)(F)C(F)OC(F)(F)F)c(Cl)c1 (stereo not given)	inactive
COCCOCCO	inactive
c1ccc2c(c1)[nH]c1cnccc12	inactive
O=C(O)c1ccccc1C(=O)Nc1cccc2ccccc12	inactive
CC1C(=O)C[C@]2(C(C)C)C[C@H]12 (stereo not given in full)	inactive
N#Cc1c(-c2ccc(Cl)cc2)[nH]c(C(F)(F)F)c1Br	inactive
CN/C(=N\[N+](=O)[O-])NCC1CCOC1 (stereo not given)	inactive
CC(=O)CN(CC(C)=O)N=O	inactive
CC(=O)[O-].CC(=O)[O-].O.O.[Zn+2]	inactive
Nc1nc(N)c(N)c(N)n1	39.1 µM (active)
COC(=O)c1cc(Oc2ccc(Cl)cc2Cl)ccc1[N+](=O)[O-]	inactive
CCN(CC)CCOC(=O)C(C)(c1ccccc1)c1ccccc1	inactive
